SMILES strings stand for the structures. Among all 370,000 compounds or so, about 3,800 (1%) were called active. Cut-off read from the data, not from the text of the source: active = activation above about 7.8%; inactive = the rest. This excerpt belongs to a sample that is enriched for actives.

This experiment can be described thus: SMARCA2 (BRM) function activators, primary screen, cell-based, luminescence, high throughput (AID 652017).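 Note: 0% = vehicle wells and 100% = reference activator wells.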 The note with it: MG213 cells, MMTV-luciferase reporter, dexamethasone, overnight; at 9.1 µM; stronger effect = higher value. (Reporter assays use an easily measured gene product as a stand-in for the process of interest.)
Regarding `O=C(CSc1nnc(COc2ccccc2)n1-c1ccc(Cl)cc1)Nc1ccc2c(c1)OCO2`, the activation is -6.63% (inactive).
For `COc1cc(NC(=S)N2CCCC(C)C2)cc(OC)c1OC` (stereo not drawn), the activation was 3.14% (inactive).
The figure for `CC1CCN(c2ccc(C(=O)O)cc2NS(=O)(=O)c2ccc(Br)s2)CC1` is 0.67% (inactive); for `COC(=O)[C@H](CC(C)C)NS(=O)(=O)c1c(F)cccc1F` it is -3.1% (inactive).
As to `COc1ccc(N2CCN(C(=S)Nc3ccc(S(N)(=O)=O)cc3)CC2)cc1`, the activation is -1.43% (inactive).
The figure for `CCOC(=O)CNC(=O)N(C)[C@H]1C[C@H]2c3[nH]c4c(-c5ccc6c(c5)OCO6)cccc4c3CCN2C(=O)[C@H]1[C@H](C)O` is -1.46% (inactive); for `COCOc1cccc(CN2CCC(C)(Oc3ccc(SC)cc3)C2)c1` (stereo not drawn) it is -2.3% (inactive); for `COc1ccc(CSc2nnc(-c3cccc(C)c3)n2C)cc1` it is -2.04% (inactive).
The same measure for `CCc1ccc(NC2Nc3cc(C)nn3S2)cc1` (stereo not drawn): 8.13% (active).
The figure for `O=CNc1cc(-c2ccc(C(=O)N3CCOCC3)cc2)cn2c(-c3ccc(F)cc3)cnc12` is -2.13% (inactive); for `O=C(Nc1ccccc1C(F)(F)F)c1cc(-c2ccc(O)cc2)on1` it is 1.17% (inactive).
For `CCc1nn(-c2cc(Oc3cccc4ccccc34)nc(-c3ccccc3)n2)c(N)c1C#N`, the activation is 0.3% (inactive).
With `Cc1ccc(S(=O)(=O)c2c[nH]c3ccc(Cl)cc3c2=O)cc1`, the activation was 10.9% (active).
The figure for `CC1CCN(c2ccc(-c3ccc(NC(=O)c4ccco4)cc3)nn2)CC1` is 3.83% (inactive).
The same measure for `COc1cccc(CNC(=O)CNS(=O)(=O)c2ccc3nc(C)sc3c2)c1OC`: -2.54% (inactive); for `COc1ncnc2c1ncn2CCCNCCN1CCOCC1`: -1.94% (inactive); for `CCc1cc2c(=O)c(-c3nc4ccccc4n3C)c(CCCC(=O)O)oc2cc1OC(=O)C(C)(C)C`: -2.32% (inactive).
The same measure for `O=C(NCC1CCCO1)c1cc2c(s1)CCCC2` (stereo not drawn): 10.9% (active); for `COc1cccc2cc(/C(C)=N/NC(=O)c3ccco3)oc12`: 5.77% (inactive); for `O=C(C=CC(=O)Nc1ccc(F)cc1F)Nc1ccc(F)cc1F`: 0.37% (inactive).
As for `O=C(NCc1cccs1)C1CCCN(S(=O)(=O)c2ccc([N+](=O)[O-])cc2)C1` (stereo not drawn), the activation was 0.22% (inactive).
The same measure for `O=C(CSc1nc2c(c(=O)[nH]1)CCCC2)N1CCCCC1`: -4.24% (inactive); for `Cc1ccc(F)c(NC(=O)CCc2ccccc2)c1`: 11.3% (active); for `CN(C)CCNC(=O)C(C(=O)c1ccccc1)n1ccccc1=O` (stereo not drawn): 2.29% (inactive).
Take `CCCCNC(=O)C[C@@H]1C(=O)N(CCc2ccc(Cl)cc2)C2=CCCC[C@]21C(=O)OCC`: the activation is -0.47% (inactive).
As to `C=CCn1c(SCC(=O)/C(C#N)=C(\C)N)nc2sc(C)c(C)c2c1=O`, the activation is -1.26% (inactive).
The figure for `Cc1cccc(C)c1NC(=O)c1ccc(CN2CCc3ccccc3C2)cc1` is -1.14% (inactive); for `COc1ccc(Cn2cc(CN3[C@@H](CC(C)C)COc4cc(Br)ccc4S3(=O)=O)nn2)cc1` it is 0.39% (inactive); for `CC(C)C[C@H]1CNC(=O)C(=O)N1C[C@H]1CCCN1C[C@H](Cc1ccc(O)cc1)N1C[C@H](CC(C)C)N(CC2CCCCCC2)C(=O)C1=O` it is 8.41% (active).
As to `O=C(Nc1cccc2c1CCCC2)c1ccc(F)cc1`, the activation was -0.7% (inactive).
On to `CCN(CC)CCNC(=O)Cn1cnc2sc(C)c(S(=O)(=O)N3CCOCC3)c2c1=O`, for which the activation was -6.85% (inactive).
The figure for `COP(=O)(O)CNC(=O)OCc1ccccc1` is -0.59% (inactive); for `COc1cccc(N(C)C(=O)[C@@H](C)[C@@H](O)c2ccc3ccccc3c2)c1` it is -2.05% (inactive); for `Cc1ccccc1NC(=O)Cn1nnc(-c2ccccc2F)n1` it is 1.3% (inactive).
For the compound `COc1ccccc1C(=O)NC1CCCCN(C(C)C)C1=O` (stereo not drawn), the activation is -0.79% (inactive).
In the case of `Cc1cccc(C(=O)Nc2ccc(C(=O)/C=C/c3cccs3)cc2)c1`, the activation is 7.01% (inactive).
Regarding `Cc1ccc(Cn2cc(COC(=O)N(C)Cc3ccccc3)nn2)cc1`, the activation is -1.94% (inactive).
The same measure for `Nc1nc(SCCOc2ccccc2)n[nH]1`: -0.38% (inactive); for `O=C(c1ccncc1)N1CC[C@H]2[C@H](CCCN2Cc2ccc(F)cc2)C1`: 0.1% (inactive).
As for `O=C(Nc1ccc(Br)cc1)OCCN1C(=O)CCC12CCC(c1ccccc1)CC2` (stereo not drawn), the activation is -0.9% (inactive).
`CCS(=O)(=O)Nc1cc(C(=O)OC)ccc1C(=O)OC`: the activation is -0.18% (inactive).
`COc1cccc(/C=C2\CC3(OC(C)=O)CCCN2C3)c1` (stereo not drawn): the activation is 1.54% (inactive).
Consider `CCCCCCOC(=O)NCC(O)c1ccccc1` (stereo not drawn), for which the activation was 11.2% (active).
The figure for `Nn1c(SCC(=O)Nc2ccc(S(N)(=O)=O)cc2)nnc1-c1n[nH]c2c1CCC2` is 0.23% (inactive); for `NC(=O)c1oc2ccccc2c1NC(=O)CS(=O)(=O)c1ccccc1` it is -2.91% (inactive).
The figure for `CC(=O)c1cccc(-c2cnc3c(NC=O)cc(-c4ccc(N5CCN(C)CC5)cc4)cn23)c1` is 16.7% (active); for `O=C(Nc1ccccc1)N1CCN(Cc2nc3ccccc3c(=O)[nH]2)CC1` it is -4.04% (inactive).
`COC(=O)[C@]12C[C@H](CC(=O)NCc3ccccc3)C(=O)N(CCc3ccc(OC)c(OC)c3)C1=C[C@H](C(C)(C)C)O[C@@H]2C`: the activation is -3.03% (inactive).
The figure for `Cc1cc(NS(=O)(=O)c2ccc(NC(=O)CSc3nnc(SCc4ccc(F)cc4)s3)cc2)nc(C)n1` is -5.48% (inactive); for `Cn1cccc1/C=N/NC(=O)c1ccc(OC(F)(F)C(F)F)cc1` it is 8.72% (active).
The figure for `CC(=O)N1CCc2cc(S(=O)(=O)NCCC(=O)N3CCCC3)ccc21` is -4.7% (inactive); for `COC(=O)[C@]12C[C@H](CC(=O)NCCc3ccccc3OC)C(=O)N(Cc3ccco3)C1=C[C@H](C(C)C)O[C@@H]2C1CC1` it is -4.32% (inactive).
The same measure for `COc1ccccc1C1=CC(=O)CCC1`: 1.01% (inactive).
In the case of `CN(C)C(=O)c1cccc(-c2cnc3c(NC=O)cc(-c4ccc(C(=O)N5CCOCC5)cc4)cn23)c1`, the activation is 3.31% (inactive).
Regarding `O=C(OC12CC3CC(CC(C3)C1)C2)c1ccc(NCc2cc(O)ccc2O)cc1`, the activation was -10.6% (inactive).
The figure for `Cc1c(C=O)n(C)n(-c2ccccc2)c1=O` is 1.03% (inactive).
The same measure for `Cc1ccnc(Nc2nc3ccccc3s2)n1`: 10.6% (active); for `Cc1cc(Br)cn2c(Cc3ccccc3C(F)(F)F)c(-c3ccc(C#N)cc3)nc12`: -1.52% (inactive); for `C[C@H](NC(=O)c1ccccc1Cl)C(=O)OCCOc1cccc(Cl)c1`: -0.67% (inactive).
In the case of `CCC(C)Sc1nc(C)nc2c1c(=O)n(C)c(=O)n2C` (stereo not drawn), the activation was -1.47% (inactive).
The figure for `CC(=O)Nc1ccc(S(=O)(=O)NCC2CCC(C(=O)NCCc3ccccc3)CC2)cc1` (stereo not drawn) is -3.64% (inactive); for `Cc1c[nH]c2cccc(-c3ccc(Cl)cc3)c12` it is -2.85% (inactive).
The figure for `Cc1cc(=O)[nH]c(N/N=C/c2ccc3c(c2)OCCO3)n1` is 8.3% (active); for `CC(C)CNC(=O)C1(C)CCCN1C(=O)CSc1ccccc1` (stereo not drawn) it is -1.93% (inactive); for `CCCCCCN1CCS(=O)(=O)N(Cc2ccc(C(F)(F)F)cc2)C(C(=O)OC)C1` (stereo not drawn) it is -1.27% (inactive).
The same measure for `COC(=O)[C@]12C[C@H](CC(=O)N3CCOCC3)C(=O)N(Cc3ccc(Cl)cc3Cl)C1=C[C@H](COCc1ccccc1)O[C@@H]2C`: -3.76% (inactive); for `Cc1ccccc1CN1CCCCC(NC(=O)c2cccc(C#N)c2)C1=O` (stereo not drawn): -3.87% (inactive).
In the case of `O=C(C1CCC1)N1CCN(S(=O)(=O)c2ccc([N+](=O)[O-])cc2)CC1`, the activation is 9.83% (active).
The same measure for `CCOC(=O)[C@]12CCCC=C1N(Cc1ccc(OC)cc1)C(=O)[C@@H]2CC(=O)NCc1cccs1`: -2.09% (inactive).
The same measure for `CSc1ccc(C=Nn2c(-c3ccc(F)cc3)n[nH]c2=S)cc1`: -5.15% (inactive); for `CCN(CC)CCOC(=O)c1ccc(NC(=O)CNC(=O)c2ccccc2)cc1`: -3.5% (inactive).
As to `Cc1ccc(CN(N=Nc2nonc2N)c2nonc2N)c(C)c1`, the activation was -3.9% (inactive).
The same measure for `Cc1noc(C)c1/C=N/Nc1ccc2ccccc2n1`: 9.44% (active); for `O=C(CSc1ncnc2c1nnn2Cc1ccc(F)cc1)NC1CCCC1`: -2.99% (inactive).
The same measure for `C=CCN1[C@@H](Cc2ccccc2)COc2cccc(N3CCSCC3)c2S1(=O)=O`: -1.33% (inactive); for `C[C@H](C(=O)N(C)c1ccccc1)[C@@H](O)c1ccc(Cl)cc1`: -0.55% (inactive); for `COC(=O)C1C(=O)c2c([nH]c(C(=O)OCCSC)c2C)CC1C` (stereo not drawn): 15.2% (active).
The figure for `CC(C)(C)OC(=O)NCCc1ccccc1/C=C/S(=O)(=O)NCc1ccc(F)cc1` is -3.29% (inactive); for `Cc1ccc(S(=O)(=O)CC(=O)Nc2c(C)n(C)n(-c3ccccc3)c2=O)cc1` it is -1.75% (inactive).
Regarding `Cc1cccc(-n2c(O)c(C=Nc3ccccc3N)c(=O)[nH]c2=O)c1`, the activation was 9.92% (active).
In the case of `CCOc1cccc2c1OC1(CCCCC1)N1N=C(c3cccnc3)CC21` (stereo not drawn), the activation is 8% (active).
The same measure for `COC(=O)Cc1ccc(OC(=O)C2CCN(S(=O)(=O)c3ccc(OC)c(OC)c3)CC2)cc1`: -1.69% (inactive); for `COC(=O)C1CN(Cc2cn(Cc3ccc(F)cc3)nn2)CCS(=O)(=O)N1Cc1ccc(Cl)cc1` (stereo not drawn): -3.03% (inactive).
The figure for `COc1ccc(S(=O)(=O)Nc2ccc3c(c2)C(=O)N([C@H](C)CO)C[C@H](C)[C@@H](CN(C)C)OCCCC[C@H](C)O3)cc1` is -4.35% (inactive); for `COc1ccccc1Nc1nnc(SC(C)C(=O)NC2CC2)s1` (stereo not drawn) it is -2.93% (inactive).
Turning to `COC(=O)C1CN(Cc2ccc(F)cc2)CCS(=O)(=O)N1Cc1ccc(Cl)cc1` (stereo not drawn), the activation was -2.03% (inactive).
The figure for `O=C(CSc1cccc[n+]1[O-])c1ccc(-c2ccccc2)cc1` is 1.84% (inactive); for `C[C@]1(C(=O)NCCc2c[nH]c3ccccc23)C=C[C@@H](Cc2ccccc2)N1C(=O)c1ccccc1` it is 1.41% (inactive).

(Values after PubChem BioAssay AID652017 (The Scripps Research Institute Molecular Screening Center, 2013).)
